This is an account of results in article PMC11006913.

Changes are numbered by the printed parent chain.

Common to all, as to experiment: PBM; 200 nM protein, PBS
What all share (settings): dsDNA, one strand shown

Assay [1] concerns the target NKX2-5 (Homo sapiens, UniProt P52952 125-210, R139K).
Assay [2] addresses T1, NKX2-4 (Homo sapiens, UniProt Q9H2Z4 175-261, P217L).
T1 sequence: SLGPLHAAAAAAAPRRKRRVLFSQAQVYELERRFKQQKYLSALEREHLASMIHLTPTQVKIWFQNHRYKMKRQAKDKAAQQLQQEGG

Assay [3] addresses T2, NKX2-4 (Homo sapiens, UniProt Q9H2Z4 175-261, T231S).
T2 sequence: T1 sequence with L43P, T57S

The target in assay [4] is T3, NKX2-6 (Homo sapiens, UniProt A6NCS4 118-204, R150C).
T3 sequence: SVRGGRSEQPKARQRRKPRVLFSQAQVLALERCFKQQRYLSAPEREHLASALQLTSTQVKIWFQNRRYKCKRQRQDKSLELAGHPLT

Assay [5] addresses T4, NKX2-6 (Homo sapiens, UniProt A6NCS4 118-204).
T4 sequence: T3 sequence with C33R

Assay [6] has as its target T5, NKX2-6 (Homo sapiens, UniProt A6NCS4 118-204, F151L).
T5 sequence: T3 sequence with C33R, F34L

Assay [7] addresses NKX3-2 (Homo sapiens, UniProt P78367 192-278, P234S).
For assay [8], the target named is NKX2-5 (Homo sapiens, UniProt P52952 125-210).
Assay [9] deals with NKX3-2 (Homo sapiens, UniProt P78367 192-278).
In assay [10] the target is T6, NKX2-4 (Homo sapiens, UniProt Q9H2Z4 175-261).
T6 sequence: T1 sequence with L43P

Assay [11] concerns the target T7, NKX2-4 (Homo sapiens, UniProt Q9H2Z4 175-261, R246Q).
T7 sequence: T1 sequence with L43P, R72Q

The target of assay [12] is T8, VENTX (Homo sapiens, UniProt O95231 78-163, R121Q).
T8 sequence: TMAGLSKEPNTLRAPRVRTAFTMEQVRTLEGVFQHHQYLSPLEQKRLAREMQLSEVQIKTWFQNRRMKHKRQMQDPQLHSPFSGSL

In assay [13] the target is T9, VENTX (Homo sapiens, UniProt O95231 78-163).
T9 sequence: T8 sequence with Q44R

In assay [14] the target is T10, VENTX (Homo sapiens, UniProt O95231 78-163, Y115F).
T10 sequence: T8 sequence with Y38F, Q44R

For the next assay, the target named is HOXB9 (Homo sapiens, UniProt P17482 171-250, R186Q).
Chain of HOXB9 (P17482 171-250 R186Q): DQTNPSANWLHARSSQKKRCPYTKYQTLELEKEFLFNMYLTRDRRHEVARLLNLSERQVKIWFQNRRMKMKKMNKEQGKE

Chain of NKX3-2 (Homo sapiens, UniProt P78367 192-278) (P78367 192-278): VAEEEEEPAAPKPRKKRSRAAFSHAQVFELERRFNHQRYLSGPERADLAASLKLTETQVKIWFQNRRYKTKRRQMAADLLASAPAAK
Chain of NKX2-5 (Homo sapiens, UniProt P52952 125-210, R139K) (P52952 125-210 R139K): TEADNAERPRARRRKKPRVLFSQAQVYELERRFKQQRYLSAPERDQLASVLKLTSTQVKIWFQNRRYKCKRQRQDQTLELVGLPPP
Chain of NKX3-2 (Homo sapiens, UniProt P78367 192-278, P234S) (P78367 192-278 P234S): as the sequence (P78367 192-278) above, with P43S counted along it
Chain of NKX2-5 (Homo sapiens, UniProt P52952 125-210) (P52952 125-210): as the sequence (P52952 125-210 R139K) above, with K15R counted along it

Take AAGTGGTC: the binding signal is 12.6 upbm affinity estimate (log intensity, higher = more binding, comparable within an allelic series) with NKX2-5 [1]; 12.4 upbm affinity estimate (log intensity, higher = more binding, comparable within an allelic series) with NKX2-4 [2]; 12.8 upbm affinity estimate (log intensity, higher = more binding, comparable within an allelic series) with NKX2-4 [3]; 11.8 upbm affinity estimate (log intensity, higher = more binding, comparable within an allelic series) in the assay with NKX2-6 [4]; 13.4 upbm affinity estimate (log intensity, higher = more binding, comparable within an allelic series) in the assay with NKX2-6 [5]; 10.5 upbm affinity estimate (log intensity, higher = more binding, comparable within an allelic series) with NKX2-6 [6]. In addition, the binding signal was 12.9 upbm affinity estimate (log intensity, higher = more binding, comparable within an allelic series) with NKX3-2 [7]; 12.6 upbm affinity estimate (log intensity, higher = more binding, comparable within an allelic series) with NKX2-5 [8]; 12.9 upbm affinity estimate (log intensity, higher = more binding, comparable within an allelic series) in the assay with NKX3-2 [9].

As for AAGTGCCC, the binding signal is 12.4 upbm affinity estimate (log intensity, higher = more binding, comparable within an allelic series) with NKX2-5 [1]; 12.5 upbm affinity estimate (log intensity, higher = more binding, comparable within an allelic series) with NKX2-4 [2]; 12.8 upbm affinity estimate (log intensity, higher = more binding, comparable within an allelic series) with NKX2-4 [3]; 12.3 upbm affinity estimate (log intensity, higher = more binding, comparable within an allelic series) in the assay with NKX2-4 [10]; 11.6 upbm affinity estimate (log intensity, higher = more binding, comparable within an allelic series) in the assay with NKX2-6 [4]; 13 upbm affinity estimate (log intensity, higher = more binding, comparable within an allelic series) with NKX2-4 [11]. Further, the binding signal is 10.8 upbm affinity estimate (log intensity, higher = more binding, comparable within an allelic series) with NKX2-6 [6]; 12.9 upbm affinity estimate (log intensity, higher = more binding, comparable within an allelic series) with NKX3-2 [7]; 12.4 upbm affinity estimate (log intensity, higher = more binding, comparable within an allelic series) with NKX2-5 [8]; 12.9 upbm affinity estimate (log intensity, higher = more binding, comparable within an allelic series) with NKX3-2 [9].

Consider CCTCTTAA, for which the binding signal with NKX2-5 [1] was 12.3 upbm affinity estimate (log intensity, higher = more binding, comparable within an allelic series); in the assay with NKX2-4 [2], 12.4 upbm affinity estimate (log intensity, higher = more binding, comparable within an allelic series); with NKX2-4 [3] it was 12.7 upbm affinity estimate (log intensity, higher = more binding, comparable within an allelic series); with NKX2-4 [10], 12.3 upbm affinity estimate (log intensity, higher = more binding, comparable within an allelic series); with NKX2-6 [5], 13.4 upbm affinity estimate (log intensity, higher = more binding, comparable within an allelic series); with NKX2-4 [11] it was 12.9 upbm affinity estimate (log intensity, higher = more binding, comparable within an allelic series). For the same sequence, the binding signal with NKX2-6 [6] was 10.5 upbm affinity estimate (log intensity, higher = more binding, comparable within an allelic series); with NKX2-5 [8], 12.3 upbm affinity estimate (log intensity, higher = more binding, comparable within an allelic series).

For CTCTTAAG, the binding signal is 12.3 upbm affinity estimate (log intensity, higher = more binding, comparable within an allelic series) with NKX2-5 [1]; 12.5 upbm affinity estimate (log intensity, higher = more binding, comparable within an allelic series) with NKX2-4 [2]; 12.7 upbm affinity estimate (log intensity, higher = more binding, comparable within an allelic series) with NKX2-4 [3]; 12.3 upbm affinity estimate (log intensity, higher = more binding, comparable within an allelic series) with NKX2-4 [10]; 13.5 upbm affinity estimate (log intensity, higher = more binding, comparable within an allelic series) in the assay with NKX2-6 [5]; 12.9 upbm affinity estimate (log intensity, higher = more binding, comparable within an allelic series) in the assay with NKX2-4 [11]. The binding signal with NKX2-6 [6] was 10.6 upbm affinity estimate (log intensity, higher = more binding, comparable within an allelic series); with NKX2-5 [8], 12.3 upbm affinity estimate (log intensity, higher = more binding, comparable within an allelic series).

Consider CACTTCAA, for which the binding signal with NKX2-5 [1] is 12.4 upbm affinity estimate (log intensity, higher = more binding, comparable within an allelic series); with NKX2-4 [2], 12.6 upbm affinity estimate (log intensity, higher = more binding, comparable within an allelic series); with NKX2-4 [3] it was 13 upbm affinity estimate (log intensity, higher = more binding, comparable within an allelic series); in the assay with NKX2-4 [10], 12.5 upbm affinity estimate (log intensity, higher = more binding, comparable within an allelic series); with NKX2-6 [4], 11.6 upbm affinity estimate (log intensity, higher = more binding, comparable within an allelic series); with NKX2-4 [11] it was 13.1 upbm affinity estimate (log intensity, higher = more binding, comparable within an allelic series). Also, the binding signal with NKX2-6 [6] was 10.9 upbm affinity estimate (log intensity, higher = more binding, comparable within an allelic series); in the assay with NKX2-5 [8] it was 12.4 upbm affinity estimate (log intensity, higher = more binding, comparable within an allelic series).

As for CACGGGCC, the binding signal was 8.73 upbm affinity estimate (log intensity, higher = more binding, comparable within an allelic series) with NKX2-5 [1]; 7.96 upbm affinity estimate (log intensity, higher = more binding, comparable within an allelic series) in the assay with VENTX [12]; 8.01 upbm affinity estimate (log intensity, higher = more binding, comparable within an allelic series) with VENTX [13]; 7.92 upbm affinity estimate (log intensity, higher = more binding, comparable within an allelic series) with VENTX [14]; 8.71 upbm affinity estimate (log intensity, higher = more binding, comparable within an allelic series) with NKX2-5 [8].

As for CCTCTTGA, the binding signal in the assay with NKX2-5 [1] was 12.5 upbm affinity estimate (log intensity, higher = more binding, comparable within an allelic series); with NKX2-4 [2], 12.7 upbm affinity estimate (log intensity, higher = more binding, comparable within an allelic series); with NKX2-4 [3] it was 13 upbm affinity estimate (log intensity, higher = more binding, comparable within an allelic series); in the assay with NKX2-4 [10], 12.5 upbm affinity estimate (log intensity, higher = more binding, comparable within an allelic series); in the assay with NKX2-6 [4], 11.7 upbm affinity estimate (log intensity, higher = more binding, comparable within an allelic series); with NKX2-6 [5] it was 13.4 upbm affinity estimate (log intensity, higher = more binding, comparable within an allelic series). Moreover, the binding signal with NKX2-4 [11] was 13.2 upbm affinity estimate (log intensity, higher = more binding, comparable within an allelic series); with NKX2-6 [6], 10.5 upbm affinity estimate (log intensity, higher = more binding, comparable within an allelic series); with NKX2-5 [8], 12.5 upbm affinity estimate (log intensity, higher = more binding, comparable within an allelic series).

Regarding CCAGCCAG, the binding signal with NKX2-5 [1] is 8.68 upbm affinity estimate (log intensity, higher = more binding, comparable within an allelic series); with HOXB9, 8.39 upbm affinity estimate (log intensity, higher = more binding, comparable within an allelic series); in the assay with NKX2-5 [8] it was 8.64 upbm affinity estimate (log intensity, higher = more binding, comparable within an allelic series).

For the sequence TAAGTACA, the binding signal with NKX2-5 [1] is 12.4 upbm affinity estimate (log intensity, higher = more binding, comparable within an allelic series); in the assay with NKX2-4 [3], 12.8 upbm affinity estimate (log intensity, higher = more binding, comparable within an allelic series); with NKX2-6 [4], 11.9 upbm affinity estimate (log intensity, higher = more binding, comparable within an allelic series); in the assay with NKX2-6 [5] it was 13.3 upbm affinity estimate (log intensity, higher = more binding, comparable within an allelic series); in the assay with NKX2-6 [6], 10.5 upbm affinity estimate (log intensity, higher = more binding, comparable within an allelic series); with NKX3-2 [7], 12.6 upbm affinity estimate (log intensity, higher = more binding, comparable within an allelic series). Also, the binding signal in the assay with NKX2-5 [8] was 12.4 upbm affinity estimate (log intensity, higher = more binding, comparable within an allelic series); with NKX3-2 [9], 12.6 upbm affinity estimate (log intensity, higher = more binding, comparable within an allelic series).
